# In PubChem BioAssay AID1210 (NMMLSC, 2008):
# Active and inactive are the calls of the source.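 How the source made its calls: active means blocks over 70% of labeled estradiol binding at 10 µM, or over a set limit at 100 nM; inactive means the rest.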
# Target: Estrogen receptor beta (Homo sapiens) (UniProt Q92731)
# Experiment: displacement of fluorescent estrogen from ERbeta – cell-based, Cos7 ERbeta-GFP, flow cytometry, primary screen (AID 1210);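 further: 0% = DMSO vehicle wells and 100% = complete loss of labeled estradiol signal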
# Conditions: fluorescent estrogen binding, stronger effect = higher value
# [1] = ligand binding inhibition, at 0.1 µM
# Estrogen receptor beta (Homo sapiens), sequence (Q92731 whole entry, looked up): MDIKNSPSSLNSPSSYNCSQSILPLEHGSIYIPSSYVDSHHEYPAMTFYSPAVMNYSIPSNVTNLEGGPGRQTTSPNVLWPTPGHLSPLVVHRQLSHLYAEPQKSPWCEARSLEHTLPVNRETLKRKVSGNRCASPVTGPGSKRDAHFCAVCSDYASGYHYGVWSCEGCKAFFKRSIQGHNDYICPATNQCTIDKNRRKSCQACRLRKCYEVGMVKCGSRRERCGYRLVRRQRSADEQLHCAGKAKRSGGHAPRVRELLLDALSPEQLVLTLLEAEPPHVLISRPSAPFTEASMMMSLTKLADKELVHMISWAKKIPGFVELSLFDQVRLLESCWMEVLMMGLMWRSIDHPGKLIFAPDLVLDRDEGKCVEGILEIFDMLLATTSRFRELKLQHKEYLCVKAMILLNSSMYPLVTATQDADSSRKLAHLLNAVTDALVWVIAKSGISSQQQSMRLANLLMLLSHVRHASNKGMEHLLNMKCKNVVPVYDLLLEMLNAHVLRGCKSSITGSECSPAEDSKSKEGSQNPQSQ
SMILES,inhibition (at 10 µM),inhibition [1] [%]
COC(=O)c1c(-c2ccncc2)csc1NC(=O)c1ccoc1C,52% (inactive),1
CCOc1ccccc1C1C(C#N)=C(N)Nc2onc(-c3ccccc3)c21 (stereo not drawn),5% (inactive),38
Oc1ccc(/C=N/n2c(-c3ccco3)csc2=Nc2cccnc2)c(O)c1,20% (inactive),18
Cc1cc2n(c1)CCn1c(C)ccc1-2,17% (inactive),31
CCOC(=O)c1c(C)[nH]c(C)c1C(=O)CSc1nnc(-c2cc(OC)c(OC)c(OC)c2)o1,69% (inactive),7
CCCCn1c(NC(=O)CC)c(C#N)c2nc3ccccc3nc21,47% (inactive),17
CN(CC(=O)NC(=O)NCc1ccco1)Cc1nc2ccccc2c(=O)[nH]1,14% (inactive),53
Cc1cc(C(=O)CSc2nnc(-c3ccccc3F)o2)c(C)n1Cc1cccs1,51% (inactive),30
Cc1snc2sc(C(=O)c3ccc(Br)cc3)c(N)c12,26% (inactive),20
c1ccc(OCc2nnc3sc(C4COc5ccccc5O4)nn23)cc1 (stereo not drawn),29% (inactive),28
O=C(CSc1nnc(-c2ccc(OC(F)F)cc2)o1)NC(=O)NCc1ccco1,39% (inactive),44
COc1cc2c(cc1O)C(Cc1ccc(O)cc1)NCC2 (stereo not drawn),72% (active),11
Cc1ccc2[nH]c(=O)c(C3C(C#N)=C(N)Oc4c3ccc3cccnc43)cc2c1 (stereo not drawn),44% (inactive),24
Cc1ccc(C2=Nc3ccccc3N=C(c3ccco3)C2)c(O)c1,2% (inactive),29
